Data on eight compounds can be found in PubChem BioAssay (NCI).

Test systems include SR leukemia; RPMI-8226 leukemia; OVCAR-8 ovarian; OVCAR-5 ovarian; OVCAR-4 ovarian; SK-OV-3 ovarian; IGROV1 ovarian; OVCAR-3 ovarian; HS 578T breast; NCI/ADR-RES ovarian; T-47D breast; BT-549 breast; MDA-MB-435 melanoma; SW-620 colon; MCF7 breast; HCT-116 colon; HCC-2998 colon; KM12 colon; MDA-MB-468 breast.
Holding throughout (test): NCI-60 one-dose screen, 48 h (100 = growth as untreated, 0 = no growth, -100 = all killed)
Holding throughout (conditions): 10 µM unless noted

Each structure is given as a SMILES string. About 83,000 compounds went through this panel and 20% of them were active in at least one assay; those are over-represented in the sample as a whole.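 Activity criterion: percent growth below 10, measured after cells in 96-well plates were exposed to a single compound concentration for 48 hours.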 Unmarked numbers belong to inactive results. The source made the active and inactive calls.

As to `C=C1CCC2C3(C)COC(c4ccccc4)OC3CCC2(C)C1CC(NCc1ccccc1)C1=CCOC1=O` (configuration not stated), the growth in the experiment on SR leukemia was 68.6%; with RPMI-8226 leukemia it was 34.1%; in the experiment on OVCAR-8 ovarian, 82.9%; with OVCAR-5 ovarian it was 87.5%; in the experiment with OVCAR-4 ovarian it was 82.8%; with SK-OV-3 ovarian it was 79.9%. The growth in the experiment with IGROV1 ovarian is 90.6%; in the experiment on OVCAR-3 ovarian, 83%; in the experiment on HS 578T breast it was 78%; in the experiment on NCI/ADR-RES ovarian, 77.7%; in the experiment with T-47D breast, 63.6%; with BT-549 breast, 73.4%. The growth in the experiment on MDA-MB-435 melanoma was 85%; in the experiment with SW-620 colon, 89.8%; in the experiment with MCF7 breast, 70.2%; in the experiment with HCT-116 colon, 69%; in the experiment with HCC-2998 colon, 81.2%; in the experiment with KM12 colon, 85.6%. Further, the growth in the experiment with MDA-MB-468 breast is 49.3%.

On to `Cn1cc(-c2nnc(N)nc2-c2c[nH]c3ccc(F)cc23)c2cccnc21`, for which the growth in the experiment on SR leukemia was 25.5%; with RPMI-8226 leukemia, 49.1%; in the experiment with OVCAR-8 ovarian, 49.3%; in the experiment with OVCAR-5 ovarian it was 83.3%; with OVCAR-4 ovarian, 77.6%; with SK-OV-3 ovarian, 65.8%. Besides, the growth was 40.7% in the experiment with IGROV1 ovarian; 25.3% with OVCAR-3 ovarian; 42% in the experiment with HS 578T breast; 72.9% in the experiment on NCI/ADR-RES ovarian; 40.7% with T-47D breast; 34% with BT-549 breast. Further, the growth with MDA-MB-435 melanoma is -21.8% (active); in the experiment with SW-620 colon it was 19.3%; in the experiment with MCF7 breast, 23.6%; with HCT-116 colon, 15.1%; with HCC-2998 colon, 65.8%; in the experiment on KM12 colon it was 22.3%. In addition, in the experiment on MDA-MB-468 breast, the growth was 39.1%.

Take `Nc1nnc(-c2c[nH]c3ccc(Br)cc23)c(-c2c[nH]c3ncc(Br)cc23)n1`: the growth with SR leukemia was 23.6%; in the experiment on RPMI-8226 leukemia, 19.6%; in the experiment on OVCAR-8 ovarian it was 34.3%; in the experiment on OVCAR-5 ovarian, 59%; with OVCAR-4 ovarian it was 33.6%; with SK-OV-3 ovarian it was 37.6%. For the same compound, the growth with IGROV1 ovarian was 22%; in the experiment with OVCAR-3 ovarian, 62.4%; with HS 578T breast it was 48.8%; in the experiment on NCI/ADR-RES ovarian it was 78.6%; in the experiment on T-47D breast, 16.7%; in the experiment on BT-549 breast, 35.4%. For the same compound, the growth is 30.3% with MDA-MB-435 melanoma; 50.2% in the experiment on SW-620 colon; 12.3% in the experiment with MCF7 breast; 17.1% in the experiment with HCT-116 colon; 48.5% in the experiment with HCC-2998 colon; 32.6% with KM12 colon. In addition, the growth in the experiment with MDA-MB-468 breast was 26.1%.

As for `Cc1ccccc1[C@H]1C(C(=O)c2ccc(Cl)cc2)C2(N[C@@H]1c1ccccc1)C(=O)Nc1ccc(Br)cc12` (some centres not stated), the growth is -21.5% (active) in the experiment with SR leukemia; -10.5% (active) in the experiment with RPMI-8226 leukemia; 2.36% (active) in the experiment on OVCAR-8 ovarian; 5.07% (active) in the experiment with OVCAR-5 ovarian; 14.6% in the experiment on OVCAR-4 ovarian; 33.4% in the experiment with SK-OV-3 ovarian. For the same compound, the growth with IGROV1 ovarian is 13.4%; in the experiment with OVCAR-3 ovarian, -30.7% (active); in the experiment on HS 578T breast, 10.7%; in the experiment on NCI/ADR-RES ovarian, -55.1% (active); in the experiment with T-47D breast, 22.6%; in the experiment on BT-549 breast, 13.1%. The growth in the experiment on MDA-MB-435 melanoma is 3.21% (active); in the experiment with SW-620 colon, 13.3%; in the experiment on MCF7 breast, -6.57% (active); with HCT-116 colon, -71.6% (active); with HCC-2998 colon it was -22.1% (active); in the experiment on KM12 colon, 3.4% (active). Also, the growth in the experiment on MDA-MB-468 breast was -26.1% (active).

In the case of `CCCCSc1nc(NCCc2c[nH]c3ccccc23)c(C#N)c(-c2ccccc2)n1`, the growth in the experiment on SR leukemia is 2.16% (active); in the experiment with RPMI-8226 leukemia, 14.1%; in the experiment with OVCAR-8 ovarian, 49.2%; in the experiment with OVCAR-5 ovarian, 82.7%; in the experiment with OVCAR-4 ovarian, 62.2%; in the experiment with SK-OV-3 ovarian it was 76.6%. Further, the growth in the experiment on IGROV1 ovarian is 96%; in the experiment on OVCAR-3 ovarian, 55.9%; with HS 578T breast, 39.6%; in the experiment on NCI/ADR-RES ovarian, 22.9%; in the experiment with T-47D breast it was -0.0859% (active); with BT-549 breast it was 70.2%. Also, the growth with MDA-MB-435 melanoma was 49.2%; in the experiment on SW-620 colon it was 4.59% (active); with MCF7 breast it was 3.23% (active); in the experiment on HCT-116 colon it was 4.22% (active); with HCC-2998 colon it was 16.3%; with KM12 colon it was 7.79% (active). Further, in the experiment on MDA-MB-468 breast, the growth is 3.04% (active).

Regarding `Cc1ccc(/C=C/c2n(Cc3ccc4ccccc4c3)c3ccccc3[n+]2Cc2ccc3ccccc3c2)cc1`, the growth with SR leukemia was -34.2% (active); in the experiment on RPMI-8226 leukemia, -71% (active); in the experiment with OVCAR-8 ovarian, -59.8% (active); in the experiment with OVCAR-5 ovarian, -94% (active); with OVCAR-4 ovarian, -70.5% (active); with SK-OV-3 ovarian, -87.1% (active). For the same compound, the growth in the experiment on IGROV1 ovarian was -76% (active); in the experiment with OVCAR-3 ovarian, -83.3% (active); with HS 578T breast it was -46.2% (active); with NCI/ADR-RES ovarian, -48.1% (active); in the experiment with T-47D breast, -51.1% (active); in the experiment with BT-549 breast, -69.9% (active). Also, the growth in the experiment on MDA-MB-435 melanoma was -78.2% (active); in the experiment with SW-620 colon, -75.1% (active); in the experiment with MCF7 breast it was -78.3% (active); in the experiment with HCT-116 colon, -40.8% (active); in the experiment on HCC-2998 colon, -87.3% (active); with KM12 colon, -88.5% (active). In addition, the growth with MDA-MB-468 breast is -78.6% (active).

Regarding `Cc1ccc(C2=NN(c3nc(-c4cc5ccccc5oc4=O)cs3)C(c3ccc(C)cc3)C2)cc1` (configuration not stated), the growth was 102% in the experiment on SR leukemia; 98.6% in the experiment with RPMI-8226 leukemia; 106% in the experiment on OVCAR-8 ovarian; 126% in the experiment on OVCAR-5 ovarian; 99.1% with OVCAR-4 ovarian; 80.3% with SK-OV-3 ovarian. For the same compound, the growth in the experiment on IGROV1 ovarian is 104%; in the experiment with OVCAR-3 ovarian it was 109%; in the experiment with HS 578T breast, 101%; with NCI/ADR-RES ovarian it was 101%; in the experiment with T-47D breast, 91.8%; in the experiment on BT-549 breast it was 120%. Further, the growth is 107% in the experiment with MDA-MB-435 melanoma; 105% in the experiment on SW-620 colon; 63.4% with MCF7 breast; 110% in the experiment on HCT-116 colon; 118% in the experiment with HCC-2998 colon; 106% in the experiment with KM12 colon. The growth in the experiment on MDA-MB-468 breast is 78.2%.

Regarding `CC1CN(c2oc(-c3ccc([N+](=O)[O-])cc3)nc2C#N)CC(C)O1` (configuration not stated), the growth is 83.3% with SR leukemia; 101% with RPMI-8226 leukemia; 103% in the experiment on OVCAR-8 ovarian; 107% in the experiment with OVCAR-5 ovarian; 102% in the experiment with OVCAR-4 ovarian; 110% in the experiment with SK-OV-3 ovarian. Also, the growth with IGROV1 ovarian is 103%; with OVCAR-3 ovarian, 110%; with HS 578T breast it was 94.4%; in the experiment on NCI/ADR-RES ovarian, 95.4%; with T-47D breast it was 97.4%; in the experiment with BT-549 breast it was 107%. Moreover, the growth is 100% in the experiment on MDA-MB-435 melanoma; 102% in the experiment with SW-620 colon; 88.4% in the experiment with MCF7 breast; 108% in the experiment on HCT-116 colon; 101% in the experiment with HCC-2998 colon; 103% in the experiment on KM12 colon. Besides, in the experiment with MDA-MB-468 breast, the growth is 125%.
